In the library only some 11% were active in any assay of this set; here they are far more common.
Tau fibril ThT – tau fibrillization inhibition (ThT binding) | P10636 | recombinant tau K18 P301L, heparin-induced fibrillization, ThT fluorescence | Potency, µM (highest dose often 57.4 µM), without a hit: top-dose activity, negative = inhibition, actives largely listed as inhibitors | 270,000 tested, 2.1% active; further: potency means the concentration at half of the fitted maximal effect; nearly all actives have a fitted effect of over 55% in size
Target sequence (P10636 561-689 P618L limits assumed): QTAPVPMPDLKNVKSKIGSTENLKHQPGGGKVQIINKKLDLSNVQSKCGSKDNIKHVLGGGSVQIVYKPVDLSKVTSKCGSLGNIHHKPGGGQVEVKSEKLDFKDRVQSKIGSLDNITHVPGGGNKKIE
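ThT emission at 510 nm, taken 1 hr after adding 30 uM dye, quantifies aggregates formed when 20 uM heparin acts on human tau K18 P301L for 6 hr at 37 C.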
Tau fluor cs – counter-screen for tau fibril formation inhibitors; 280,000 tested, 0.93% active; AID 1463; Potency, µM (highest dose often 57.7 µM), inactives show at the top dose activity change, negative = decrease; tau K18 P301L (four-repeat tau fragment) Alexa594 fluorescence, heparin fibrillization; further: potency means the concentration at half of the fitted maximal effect; nearly all actives have a fitted effect of over 55% in size
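Human K18 P301L tau (15 uM unlabeled plus 0.24 uM Alexa 594-labeled, final) in 100 mM sodium acetate pH 7 was mixed with compound and 20 uM heparin and incubated 6 hr at 37 C.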
Sfp PPTase inh – Sfp phosphopantetheinyl transferase inhibition | 310,000 tested, 3.5% active | Biochemical Sfp PPTase activity, qHTS | Q9F4F7 | Potency, µM, for inactives: largest response in the series, negative = inhibition, actives largely listed as inhibitors | AID 1490;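 further: the enzyme is Sfp with the accession as filed and its product quenches rhodamine fluorescence; potency means the concentration at half of the fitted maximal effect; 0% = enzyme reaction without inhibitor and -100% = no enzyme wells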
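Sfp 15 nM + cpd, 15 min RT; start w/ rhodamine-CoA 5 uM, BHQ-2-YbbR 12.5 uM (final); 50 mM Hepes pH 7.6, 10 mM MgCl2, 0.01% NP-40, 0.01% BSA; read 525/598 nm at 0 and 30 min.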
G9a block – G9a (human) methyltransferase inhibition; Potency, µM (titrated, usually from 102 µM), for the others: at the top dose activity, negative = inhibition, most hits filed as inhibitors; 350,000 tested, 8.8% active; G9a H3K9 monomethylation, AlphaScreen, 2 h; AID 504332; further: potency means the concentration at half of the fitted maximal effect; nearly all actives have a fitted effect of over 75% in size
Target sequence (Q96KQ7 913-1193 limits assumed): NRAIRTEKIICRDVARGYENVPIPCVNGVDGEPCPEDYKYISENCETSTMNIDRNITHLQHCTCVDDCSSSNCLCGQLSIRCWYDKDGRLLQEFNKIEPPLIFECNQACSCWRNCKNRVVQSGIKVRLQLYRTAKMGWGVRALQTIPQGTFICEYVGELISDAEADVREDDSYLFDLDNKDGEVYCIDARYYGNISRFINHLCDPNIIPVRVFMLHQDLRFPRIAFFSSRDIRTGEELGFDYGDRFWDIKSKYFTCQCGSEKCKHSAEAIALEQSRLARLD
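AlphaScreen read-out: biotin-H3K9 peptide (500 nM) methylation by 20 nM enzyme with 20 uM SAM, 2 h at room temperature after 15 min compound preincubation; anti-monomethyl H3K9 antibody plus donor/acceptor beads, 10 min dark.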
Tau fibril FP – tau fibrillization inhibition (FP). P10636. K18 P301L tau heparin fibrillization, Alexa594 FP, 6 h. Potency, µM (series often up to 57.7 µM), for inactives: top-dose activity, negative = inhibition, hits mostly inhibitors. 280,000 tested, 0.39% active. AID 1468; further: potency means the concentration at half of the fitted maximal effect; nearly all actives have a fitted effect of over 55% in size
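K18 P301L tau (15 uM unlabeled/0.24 uM Alexa 594-labeled, final) + compound + heparin 20 uM final; 100 mM NaOAc pH 7; 6 hr 37 C; ThT 30 uM final added, 1 hr RT; FP ex 555/em 632 nm.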
Coupling enz – coupling enzyme interference in Giardia aldolase counter-screen | coupling enzyme system counterscreen, AmpLite Red fluorescence | activity change, negative = inhibition, % at 58.2 µM, hits read low | 290,000 tested, 0.67% active | AID 2472; in the data active means activity change below about -30%
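First, compound is pin-transferred into glyceraldehyde-3-phosphate coupling-enzyme reagent at 57.5 uM final and held 10 min at RT. Next, substrate, coupling system and AmpLite Red are added. After 20 min RT, fluorescence (525/598 nm) is read.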
Starred values were filed as active, the others as inactive; ? = inconclusive; / = no result shown; [ ] = another dose, or the depositor's remark. Unless noted, the call rests on the fitted dose curve; in most records, active means well fitted curve in the direction sought with a large enough effect; inconclusive means small, poorly fitted or top-dose-only effect, or another doubt; inactive means no such curve, though single readings can be large; an effect the other way counts as inactive or inconclusive. Unless noted, on the % scale 0 is the no-effect control and ±100 the full control effect.

SMILES | Tau fibril ThT | Tau fluor cs | Sfp PPTase inh | G9a block | Tau fibril FP | Coupling enz
Cc1ccc(N2C(=O)[C@@H]3[C@H](C2=O)C2c4ccccc4C=NN2[C@@H]3C(=O)c2ccc(Cl)cc2)cc1 (stereo partly drawn) | -3.4% | 1.0% | 2.2% | -22.8%[59 µM] | -6.2% | 0.0
Cn1c(-c2ccc(F)cc2)cnc1NCc1ccccc1 | -14.2% | -4.8% | -19.9% | 20µM* | 0.8% | 1.5
CCNc1nnc(SCC(=O)NC2CCCCCC2)s1 | / | / | / | 3.55µM* | / | /
CN(C)c1ccc(/C=C/C(=O)c2c(O)c3ccccc3oc2=O)cc1 | / | 0.708µM*[fluorescent] | ? | / | ? | 1.0
CCCNS(=O)(=O)c1ccc(-n2cnnn2)c(OC)c1 | 8.3% | 4.8% | 9.5% | 3.3% | -8.0%[2.34 µM] | -5.4
CCOC(=O)C1(C)C=C(Nc2ccc(Br)cc2)C(=O)N1c1ccccc1 (stereo not drawn) | 6.5% | 0.3% | / | ? | -10.5% | /
O=C(c1ccc2c3c(cccc13)CC2)C1CCCN(C(=O)c2ccc(=O)[nH]c2)C1 (stereo not drawn) | ? | -19.1% | 50.1µM* | / | -9.4% | -5.1
Cn1cccc1CC(=O)NNC(=S)Nc1ccc(F)cc1 | -7.8% | -0.2% | 8.4% | ? | -1.8% | 0.8
COc1ccccc1OCC(=O)Nc1cc2c(cc1C(=O)O)OCCCO2 | / | / | 79.4µM* | 7.94µM* | / | 10.1
CCOC(=O)c1ccc(NC(=O)c2nc[nH]c2C(=O)N[C@@H](CC(C)C)C(=O)OCc2ccccc2)cc1 | ? | -30.0% | 16.7% | -4.8%[12.7 µM] | 8.91µM* | -10.4
CSc1ncc(C(=O)NCc2ccc(C)cc2)c(C)n1 | -0.1% | -2.0% | / | 1.8%[59 µM] | 7.6% | /
N#Cc1ccc(NC(=O)C2Cc3ccccc3CN2S(=O)(=O)c2ccc(F)cc2)cc1 (stereo not drawn) | 15.9% | ? | / | 16.7%[59 µM] | -23.8% | /
CN1c2cccc3cccc(c23)N(C)C1(C)C | ? | ? | -23.2% | -40.8%[0.0925 µM] | -5.9% | -33.2*
CCOC(=O)/C=C/C(=O)Nc1cccc([N+](=O)[O-])c1 | 1.3% | 2.0% | 2.82µM* | ? | 7.1% | -11.9
CCOc1ccc(C(=O)C(C)OC(=O)C2CCN(c3ccc(C(F)(F)F)cn3)CC2)cc1 (stereo not drawn) | / | / | / | 56.2µM* | / | /
Cc1ccc2c(c1)NC(=O)C(CC(=O)NCCCN1CCCCC1)O2 (stereo not drawn) | -17.2% | -6.0% | 0.1% | -25.7% | 6.1% | 0.8
O=c1ccc(=O)n(-c2ccccc2)[nH]1 | -1.0% | 3.8% | 50.1µM* | 14.1µM* | 3.5% | 2.2
CC(C)C1Oc2ccccc2N(CC(=O)N(Cc2ccncc2)Cc2ccco2)C1=O (stereo not drawn) | -14.0% | -11.9% | 44.7µM* | ? | 0.3% | 3.5
COc1cc(/C=C/C(=O)N2CCCCC2=O)cc(OC)c1OC | 11.2µM* | -15.2% | -12.1% | / | ? | 3.9
CN(CCO)c1cc(Sc2nc3ccccc3s2)c2nonc2c1[N+](=O)[O-] | 28.2µM* | ? | 25.1µM* | ? | -13.8% | -7.4
Cc1ccc2[nH]c(O)c(N=NC(N)=S)c2c1 | ? | -10.2% | -7.6% | -14.3% | -2.4% | 0.1
Cc1cccc2nc(CSc3nnnn3-c3ccccc3)cn12 | -3.1% | -6.3% | 21.0% | -11.6% | -6.6% | 0.3
CN(C)CCC1Sc2ccccc2Oc2ccccc21 (stereo not drawn) | 2.7% | -0.7% | -29.9% | 10µM* | 2.1% | 0.1
CCC1CCCCN1CCCNC(=O)CC1Oc2ccc(C)cc2NC1=O (stereo not drawn) | -17.6% | -4.7% | -7.3% | 31.6µM* | -11.6% | -0.6
Cn1nc(C(=O)NCc2ccccc2Cl)c2c1-c1ccccc1SC2 | 1.7% | -0.2% | / | ? | -3.3% | /
CCOC(=O)n1cc(-c2cnc(CNC(=O)C(C)(c3ccccc3)c3ccccc3)o2)c2ccccc21 | -16.5% | -21.9% | 0.2% | 44.7µM* | -2.4% | -2.0
O=C(CSc1nncc(=O)[nH]1)NCc1ccccc1 | -16.0% | -12.4% | -7.5% | 56.2µM* | -7.3% | 2.0
Cc1cc(O)c2c(c1)C(=O)c1cccc(O)c1C2=O | ? | -10.3% | -6.7% | ? | -1.4% | 0.9
OC[C@@H]1[C@@H](c2ccc(Cl)cc2)C(c2ccc(F)cc2)=NN1c1ccccc1 | -23.4%[81.4 µM] | 25.1µM*[quencher] | 9.8% | 155.6% | 14.0%[81.3 µM] | -3.2
Cc1ccc(NC(=O)Cn2sc3nc(C)cc(C)c3c2=O)c(Cl)c1 | 28.2µM* | -9.4% | 2.82µM* | 0.355µM* | ? | 0.7
